Measured values from PubChem BioAssay AID1159580 (chemical genetic matrix, 2015).
Where “and” joins values, the source holds several entries; their conditions need not be identical. Equal entries are not always repeated. In all, about 5,500 compounds went through this assay and about 2,000 (36%) were called active. Roughly 18% stayed inconclusive and do not appear here. Cut-off read from the data, not from the text of the source: active = normalized growth mostly below about 0.91 (no sharp cut-off); inconclusive = no clear call, values can overlap the other calls; inactive = mostly above about 0.92. The list shows a part of the results.

Assay: chemical genetic growth profiling, strain panel (AID 1159580);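 note: tested at 20 µM; growth read once vehicle control cultures reached saturation at 30 °C; 1 = growth at the plate median or of vehicle wells; lower values mean less growth of the strain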
Conditions: S. cerevisiae deletion strains, growth OD

Measured: normalized growth

C[N+]1(CCCCC[N+]2(C)CCCC2)CCCC1
inactive: locus YAL013W, strain DEP1, hits give low values 1 and 0.986 | locus YAL021C, strain ccr4, hits give low values 0.99 | locus YAL026C, strain drs2, hits give low values 0.995 | locus YAL030W, strain snc1, hits give low values 1 | locus YAL040C, strain CLN3, hits give low values 0.976 | locus YBL061C, strain skt5, hits give low values 0.998 | locus YBR009C, strain hhf1, hits give low values 1 | locus YBR021W, strain FUR4, hits give low values 1.01 | locus YBR023C, strain chs3, hits give low values 0.989 | locus YBR171W, strain sec66, hits give low values 1 | locus YBR229C, strain ROT2, hits give low values 1.01 | locus YBR231C, strain swc5, hits give low values 0.986 | locus YBR279W, strain paf1, hits give low values 0.993 | locus YCL011C, strain gbp2, hits give low values 0.993 | locus YCL016C, strain dcc1, hits give low values 0.993 | locus YCL029C, strain bik1, hits give low values 1.04 | locus YCL061C, strain MRC1 (second series), hits give low values 0.994 | locus YCL061C, strain MRC1, hits give low values 0.995 | locus YCL069W, strain vba3, hits give low values 1 | locus YCR088W, strain abp1, hits give low values 0.999 | locus YDL005C, strain med2, hits give low values 0.983 | locus YDL035C, strain GPR1, hits give low values 1.01 | locus YDL040C, strain nat1, hits give low values 0.989 | locus YDL074C, strain BRE1, hits give low values 1.02 | locus YDL101C, strain DUN1, hits give low values 1.01 | locus YDL134C, strain PPH21, hits give low values 1.01 | locus YDL185W, strain tfp1, hits give low values 1.01 | locus YDL192W, strain arf1, hits give low values 1.02 | locus YDR001C, strain nth1, hits give low values 1 | locus YDR069C, strain doa4, hits give low values 0.995 | locus YDR101C, strain arx1, hits give low values 1.01 | locus YDR137W, strain rgp1, hits give low values 1.04 | locus YDR150W, strain NUM1, hits give low values 1 | locus YDR159W, strain sac3, hits give low values 0.991 | locus YDR162C, strain NBP2, hits give low values 1.01 | locus YDR195W, strain ref2 0.922 | locus YDR297W, strain sur2, hits give low values 1.01 | locus YDR318W, strain mcm21, hits give low values 1.02 | locus YDR334W, strain swr1, hits give low values 0.991 | locus YDR335W, strain msn5, hits give low values 0.991 | locus YDR363W, strain ESC2, hits give low values 0.985 | locus YDR388W, hits give low values 1.01 | locus YDR392W, strain spt3, hits give low values 1.01 | locus YDR502C, strain sam2, hits give low values 1.01 | locus YEL003W, strain gim4, hits give low values 0.997 | locus YEL037C, strain rad23, hits give low values 0.994 | locus YEL061C, strain CIN8 (second series), hits give low values 0.991 | locus YEL061C, strain CIN8, hits give low values 1 | locus YER002W, strain NOP16, hits give low values 1.01 | locus YER015W, strain faa2, hits give low values 0.993 | locus YER016W, strain bim1, hits give low values 0.995 | locus YER110C, hits give low values 1.02 | locus YER111C, strain swi4, hits give low values 0.983 | locus YER155C, strain BEM2 (second series), hits give low values 0.996 | locus YER155C, strain BEM2, hits give low values 0.997 | locus YER167W, strain BCK2, hits give low values 1 | locus YFR010W, strain ubp6, hits give low values 0.998 | locus YGL078C, strain dbp3, hits give low values 1.01 | locus YGL086W, strain mad1, hits give low values 0.996 | locus YGL167C, strain pmr1, hits give low values 1 | locus YGL173C, strain kem1, hits give low values 1 | locus YGL227W, strain vid30, hits give low values 0.984 | locus YGL240W, strain doc1, hits give low values 0.988 | locus YGL248W, strain PDE1, hits give low values 1.02 | locus YGL253W, strain hxk2, hits give low values 0.987 | locus YGR078C, strain PAC10, hits give low values 1.02 | locus YGR135W, strain pre9, hits give low values 1.01 | locus YGR229C, strain SMI1, hits give low values 1.01 | locus YGR252W, strain gcn5, hits give low values 1 | locus YHR013C, strain ard1, hits give low values 0.962 | locus YHR027C, strain rpn1, hits give low values 0.998 | locus YHR030C, strain SLT2, hits give low values 1.01 | locus YHR079C, strain IRE1 (second series), hits give low values 1.02 | locus YHR094C, strain hxt1, hits give low values 1.01 | locus YHR129C, strain ARP1, hits give low values 1.01 | locus YHR142W, strain chs7, hits give low values 0.997 | locus YHR200W, strain rpn10, hits give low values 1 | locus YIL066C, strain RNR3, hits give low values 1.01 | locus YIL073C, strain SPO22, hits give low values 1.05 | locus YIL125W, strain kgd1, hits give low values 1.02 | locus YIR030C, strain dcg1, hits give low values 1.01 | locus YJL092W, strain hpr5, hits give low values 0.997 | locus YJL095W, strain BCK1 (second series), hits give low values 0.993 | locus YJL095W, strain BCK1, hits give low values 1.03 | locus YJL115W, strain asf1, hits give low values 0.988 | locus YJL129C, strain trk1, hits give low values 0.992 | locus YJL134W, strain LCB3, hits give low values 1 | locus YJL154C, strain vps35, hits give low values 0.995 | locus YJL164C, strain tpk1, hits give low values 0.995 | locus YJL166W, strain qcr8, hits give low values 0.999 | locus YJL168C, strain set2, hits give low values 1.01 | locus YJL187C, strain SWE1 (second series), hits give low values 1.02 | locus YJL187C, strain SWE1, hits give low values 1
